# Experimental data published in PubChem BioAssay AID1626 (SRMLSC, 2009).
# Screen size: about 220,000 compounds; about 2,000 (0.91%) were called active. About 2% were inconclusive and are not listed. A selection follows. Entries with a potency or affinity are not part of this list. Unmarked numbers belong to inactive results. Cut-off read from the data, not from the text of the source: inconclusive = inhibition above about 80% without an active follow-up result; inactive = below that; test concentration not stated here.
# Assay: M. tuberculosis H37Rv growth inhibitors, H37Rv strain (AID 1626);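 note: bacteria incubated seven days before Alamar blue readout; 0% = bacteria only wells and 100% = bacteria with antibiotic wells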
# Conditions: stronger effect = higher value, concentration not given here
row,Compound,inhibition
1,CCOC(=O)C1CCCN(C(=O)c2cccc(NC(=O)C(CC)CC)c2)C1 (stereo not drawn),-1.45%
2,CCCCCOc1ccc(C)cc1CN(CCCl)CCCl,5.72%
3,CCOC(=O)CNc1c(N2CCN(c3ccccn3)CC2)c(=O)c1=O,0.74%
4,COCCn1c(C)cc(C(=O)COC(=O)c2ccc3c(c2)NC(=O)CS3)c1C,3.82%
5,N#C/C(=C\c1cn[nH]c1-c1ccc(Cl)cc1)C(=O)NC1CC1,9.87%
6,CCOC(=O)COc1cc(=O)n(CC)c2ccccc12,7.42%
7,CCOC(=O)C(=O)Nc1cc(C)nn1-c1nc2ccccc2[nH]1,-8.84%
8,Cc1cc(NC(=O)/C=C/c2ccc(F)cc2)n(-c2nc3ccccc3[nH]2)n1,13.6%
9,Cc1cc(NC(=O)C2CCC2)n(-c2ccccn2)n1,2.03%
10,COc1ccc(/C=C/C(=O)Nc2cc(C)nn2-c2nc3ccccc3[nH]2)cc1,11.4%
11,COC(C[C@@H]1O[C@H]1[C@H](O)[C@@H](C)OCc1ccccc1)OC,-4.16%
12,CCn1c2ccccc2c2nnc(NN)nc21,-7.42%
13,O=C(/C(C=Nc1cccc(C(F)(F)F)c1)=C(/O)c1ccco1)C(F)(F)F,0.06%
14,Cc1nn(C)c(C)c1NC(=O)CCl,-7.2%
15,CCn1c(SCC(=O)N=Nc2c(O)[nH]c3ccccc23)nnc1-c1ccc(C(C)(C)C)cc1,-1.76%
16,Cc1[nH]c2ccc(F)cc2c1CCNC(=O)C1CCCCC1C(=O)OCC(F)(F)F (stereo not drawn),2.82%
17,O=C(NCc1ccccc1)c1ccc(Br)cc1,-2.09%
18,Cc1[nH]n(-c2ccccc2)c(=O)c1N=Nc1ccccc1,3.96%
19,Cc1ccccc1N=Nc1c(C)[nH]n(-c2ccccc2)c1=O,-1.01%
20,Cc1[nH]n(-c2ccccc2)c(=O)c1N=Nc1ccc2c(c1)OCCO2,-5.08%
21,Cc1[nH]n(-c2ccccc2)c(=O)c1N=Nc1ccccc1O,5.76%

row,Compound,inhibition
1,Cc1nnc(NC(=O)CCSCCC(=O)Nc2nnc(C)s2)s1,1.24%
2,COc1ccc(/C=C/C(=O)c2c(O)ccc3c(C)cc(=O)oc23)cc1,17.2%
3,O=C(COC(=O)c1ccccc1Cl)NCCC1=CCCCC1,4.94%
4,O=C(COC(=O)c1ccccc1O)NCCC1=CCCCC1,7.1%
5,O=C(NCc1ccco1)C1CCN(Cc2ccc(F)cc2)CC1,1.23%
6,COc1ccc(CNC(=S)Nc2cc(C)ccc2C)cc1,4.83%
7,C=CCn1c(SCC(=O)N2CCc3ccccc3C2)nc2ccccc2c1=O,-0.56%
8,O=C1CC(c2ccccc2Oc2cccc(Cl)c2)C(n2cncn2)C(=O)C1C1NCCc2ccccc21 (stereo not drawn),-9.29%
9,Cc1cc(C)c2c(n1)sc1c(N3CCN(C)CC3)ncnc12,7.86%
10,Cc1cc(C)c2c(n1)sc1c(N3CCN(CCO)CC3)ncnc12,18.8%
11,Cc1ccc(NC(=O)NCC2CCN(Cc3cccc(Cl)c3)CC2)c(Cl)c1,33.5%
12,CCc1cccc(CN2CCC(CNC(=O)Nc3ccc(Cl)cc3)CC2)c1,0.84%
13,COCCn1c(COc2ccc(OC)cc2)nc2ccccc21,4.25%
14,Cc1sc(NC(=O)C2CC(Cl)=CCC2C(=O)O)c(C#N)c1C (stereo not drawn),-16.1%
15,Cc1ccc(-c2nnn(CC(=O)N(c3ccc(F)cc3)C(C(=O)NC(C)(C)C)c3ccco3)n2)o1 (stereo not drawn),-0.26%
16,Cc1onc(-c2c(Cl)cccc2Cl)c1C(=O)c1ccccc1,-5.4%
17,Cc1ccc(NC(NC(=O)c2cccs2)C(Cl)(Cl)Cl)cc1 (stereo not drawn),21%
18,Cc1ccccc1NC(NC(=O)c1cccs1)C(Cl)(Cl)Cl (stereo not drawn),-3.03%
19,Nc1nc(SCC(=O)Nc2ccccc2)[nH]c(=O)c1NC(=O)c1cccs1,-5.6%
20,Cc1ccc2c(CC(=O)Nc3cccc(S(=O)(=O)N4CCOCC4)c3)coc2c1,5.42%
21,CC(C)C(=O)NC(CC(=O)O)c1ccccc1 (stereo not drawn),-15.2%

row,Compound,inhibition
1,Cc1nnc(SCC(=O)N/N=C/c2cc(Cl)c(O)c(Cl)c2)s1,-3.34%
2,COC(=O)c1cc(-c2ccccc2)on1,45%
3,Cc1cc(NC(=O)/C=C/c2ccccc2)no1,-1.33%
4,O=C(Nc1ccc(N2CCOCC2)c(Cl)c1)c1cccnc1Cl,-3.3%
5,Cc1cccn2c(=O)c(C=NCCO)c(Nc3ccc(Cl)cc3)nc12,2.37%
6,Cc1cc(=O)oc(C)c1C(=O)Nc1cccc2ccccc12,7.53%
7,COc1ccccc1NC(=O)c1c(C)oc2c1CCCC2,-16.9%
8,FC(F)(F)c1cc(Oc2ccccc2)nc(-c2ccccn2)n1,12.1%
9,C#CCSc1cc(C(F)(F)F)nc(-c2ccccn2)n1,5.1%
10,CCN(CC)c1cc(C(F)(F)F)nc(-c2ccccn2)n1,-2.81%
11,COc1cc(C(F)(F)F)nc(-c2ccccn2)n1,6.27%
12,O=C(O)CSc1cc(C(F)(F)F)nc(-c2ccccn2)n1,-6.21%
13,CN(C)c1cc(C(F)(F)F)nc(-c2ccccn2)n1,3.02%
14,FC(F)C(F)(F)c1cc(-c2ccc(Cl)cc2)n[nH]1,12.2%
15,CNc1nnc(CSc2nc(C)cc(C)n2)s1,-5.32%
16,O=C(c1cccc(C(F)(F)F)c1)C1CCCN(C(=O)CCCn2cncn2)C1 (stereo not drawn),4.12%
17,CN(CCCNC(=O)CSc1cc(=O)n(C)c2cc(Cl)ccc12)Cc1ccccc1,4.19%
18,COc1ccc(NC(=O)c2noc(C(C)C)c2[N+](=O)[O-])cc1,-2.72%
19,NS(=O)(=O)c1ccc(CNC(=S)NC2CC2)cc1,-2.38%
20,CN(Cc1ccccc1)c1ccc(N2C(=O)CCC2=O)cc1[N+](=O)[O-],-1.08%
21,COc1ccccc1NS(=O)(=O)c1ccc(C(N)=O)cc1,-0.48%
